# Source: the supplement of paper PMC8728848
# This is one part of a sample in which the strongest signals are shown more often than they occur.
# Experiments:
# Assay in all cases: glycan array binding signal (z-score within array); higher = stronger binding
# [1] = test system: Neu5Ac(a2-3)Gal(b1-3)GlcNAc(b1-2)Man; conditions: glycan notation: IUPAC condensed, linker removed
# Method in brief: (§1)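 Columns mapping to the same glycan were averaged after glycan names were converted to IUPAC-condensed notation. The data come from 3228 arrays in the Consortium for Functional Glycomics database, limited to those with an available protein sequence. Binding is reported as a within-array Z-score averaged across arrays of one protein sequence and across linkers.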
# [2] = test system: Neu5Ac(a2-3)Gal(b1-3)GlcNAc(b1-6)GalNAc; conditions: glycan notation: IUPAC condensed, linker removed; mutation: R125K
# Method in brief: as §1
# [3] = test system: Neu5Ac(a2-3)Gal(b1-3)GlcNAc; conditions: glycan notation: IUPAC condensed, linker removed
# Method in brief: as §1
# [4] = test system: Neu5Ac(a2-3)Gal(b1-3)[GlcNAc(b1-6)]GalNAc; conditions: glycan notation: IUPAC condensed, linker removed; mutation: R125K
# Method in brief: as §1
# [5] = test system: Neu5Ac(a2-3)Gal(b1-4)GlcNAc(b1-2)Man(a1-3)[GlcNAc(b1-4)][Neu5Ac(a2-3)Gal(b1-4)GlcNAc(b1-2)Man(a1-6)]Man(b1-4)GlcNAc(b1-4)GlcNAc; conditions: glycan notation: IUPAC condensed, linker removed
# Method in brief: as §1
# [6] = test system: Neu5Ac(a2-3)Gal(b1-4)GlcNAc(b1-2)Man(a1-3)[Neu5Ac(a2-3)Gal(b1-4)GlcNAc(b1-2)Man(a1-6)]Man(b1-4)GlcNAc(b1-4)[Fuc(a1-6)]GlcNAc; conditions: glycan notation: IUPAC condensed, linker removed; mutation: R125K
# Method in brief: as §1
# [7] = test system: Neu5Ac(a2-3)Gal(b1-4)GlcNAc(b1-2)[Neu5Ac(a2-3)Gal(b1-4)GlcNAc(b1-4)]Man(a1-3)[GlcNAc(b1-4)][Neu5Ac(a2-3)Gal(b1-4)GlcNAc(b1-4)Man(a1-6)]Man(b1-4)GlcNAc(b1-4)GlcNAc; conditions: glycan notation: IUPAC condensed, linker removed; mutation: R125K
# Method in brief: as §1
# [8] = test system: Neu5Ac(a2-3)Gal(b1-4)GlcNAc(b1-2)[Neu5Ac(a2-3)Gal(b1-4)GlcNAc(b1-6)]Man(a1-6)[Neu5Ac(a2-3)Gal(b1-4)GlcNAc(b1-2)Man(a1-3)]Man(b1-4)GlcNAc(b1-4)GlcNAc; conditions: glycan notation: IUPAC condensed, linker removed
# Method in brief: as §1
# [9] = test system: Neu5Ac(a2-3)Gal(b1-4)GlcNAc(b1-3)Gal(b1-4)GlcNAc(b1-2)Man(a1-3)[Neu5Ac(a2-3)Gal(b1-4)GlcNAc(b1-3)Gal(b1-4)GlcNAc(b1-2)Man(a1-6)]Man(b1-4)GlcNAc(b1-4)GlcNAc; conditions: glycan notation: IUPAC condensed, linker removed; mutation: R125K
# Method in brief: as §1
# [10] = test system: Neu5Ac(a2-3)Gal(b1-3)GlcNAc(b1-3)Gal(b1-4)GlcNAc; conditions: glycan notation: IUPAC condensed, linker removed
# Method in brief: as §1
# [11] = test system: Neu5Ac(a2-3)Gal(b1-4)GlcNAc(b1-2)Man(a1-3)[Neu5Ac(a2-6)Gal(b1-4)GlcNAc(b1-2)Man(a1-6)]Man(b1-4)GlcNAc(b1-4)GlcNAc; conditions: glycan notation: IUPAC condensed, linker removed
# Method in brief: as §1
# [12] = test system: Neu5Ac(a2-3)Gal(b1-4)GlcNAc(b1-3)Gal(b1-4)GlcNAc(b1-3)Gal(b1-4)GlcNAc(b1-2)Man(a1-3)[Neu5Ac(a2-3)Gal(b1-4)GlcNAc(b1-3)Gal(b1-4)GlcNAc(b1-3)Gal(b1-4)GlcNAc(b1-2)Man(a1-6)]GalNAc; conditions: glycan notation: IUPAC condensed, linker removed
# Method in brief: as §1
# [13] = test system: Neu5Ac(a2-3)Gal(b1-3)GlcNAc(b1-3)GalNAc; conditions: glycan notation: IUPAC condensed, linker removed
# Method in brief: as §1
# [14] = test system: Neu5Ac(a2-3)Gal(b1-4)GlcNAc(b1-2)Man(a1-3)[GlcNAc(b1-2)Man(b1-4)GlcNAc(b1-2)Man(a1-6)]Man(b1-4)GlcNAc(b1-4)GlcNAc; conditions: glycan notation: IUPAC condensed, linker removed
# Method in brief: as §1
# [15] = test system: Neu5Ac(a2-3)Gal(b1-3)GlcNAc6S; conditions: glycan notation: IUPAC condensed, linker removed
# Method in brief: as §1
# [16] = test system: Neu5Ac(a2-3)Gal(b1-4)GlcNAc(b1-3)Gal(b1-3)GlcNAc; conditions: glycan notation: IUPAC condensed, linker removed
# Method in brief: as §1
# [17] = test system: Neu5Ac(a2-3)Gal(b1-3)[Fuc(a1-4)]GlcNAc; conditions: glycan notation: IUPAC condensed, linker removed
# Method in brief: as §1
# [18] = test system: Neu5Ac(a2-3)Gal(b1-3)[Neu5Ac(a2-3)Gal(b1-4)]GlcNAc; conditions: glycan notation: IUPAC condensed, linker removed
# Method in brief: as §1
# [19] = test system: Neu5Ac(a2-3)Gal(b1-4)GlcNAc(b1-2)[Neu5Ac(a2-3)Gal(b1-4)GlcNAc(b1-4)]Man(a1-3)[GlcNAc(b1-4)][Neu5Ac(a2-3)Gal(b1-4)GlcNAc(b1-2)[Neu5Ac(a2-3)Gal(b1-4)GlcNAc(b1-6)]Man(a1-6)]Man(b1-4)GlcNAc(b1-4)GlcNAc; conditions: glycan notation: IUPAC condensed, linker removed
# Method in brief: as §1
# Avaren (Actinomycete K97), sequence (chain, as listed by the source): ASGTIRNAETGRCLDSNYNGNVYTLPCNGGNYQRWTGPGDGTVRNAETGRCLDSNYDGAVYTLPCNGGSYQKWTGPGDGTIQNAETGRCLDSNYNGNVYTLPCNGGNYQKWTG
# PILRb (Mus musculus), Q2YSF2, sequence (Q2YSF2 entry or part of it): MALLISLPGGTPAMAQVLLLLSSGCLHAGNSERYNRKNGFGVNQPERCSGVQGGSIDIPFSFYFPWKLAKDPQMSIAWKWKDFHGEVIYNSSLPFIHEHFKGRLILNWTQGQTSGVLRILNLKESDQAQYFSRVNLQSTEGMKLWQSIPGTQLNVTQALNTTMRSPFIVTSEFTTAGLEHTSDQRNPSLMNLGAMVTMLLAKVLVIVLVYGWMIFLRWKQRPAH
# PILRa (Mus musculus), Q2YSF3, sequence (Q2YSF3 entry or part of it): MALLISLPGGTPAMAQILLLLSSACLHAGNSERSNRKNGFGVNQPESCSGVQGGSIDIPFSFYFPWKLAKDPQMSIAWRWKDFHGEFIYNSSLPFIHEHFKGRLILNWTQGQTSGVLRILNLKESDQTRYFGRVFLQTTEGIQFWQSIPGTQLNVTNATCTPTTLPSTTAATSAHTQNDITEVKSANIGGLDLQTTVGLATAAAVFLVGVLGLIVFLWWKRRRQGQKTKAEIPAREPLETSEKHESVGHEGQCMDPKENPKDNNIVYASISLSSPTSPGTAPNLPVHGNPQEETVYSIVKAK
# Neurocan (Homo sapiens), O14594, sequence (O14594 other isoform, or with tags, fused parts or gaps): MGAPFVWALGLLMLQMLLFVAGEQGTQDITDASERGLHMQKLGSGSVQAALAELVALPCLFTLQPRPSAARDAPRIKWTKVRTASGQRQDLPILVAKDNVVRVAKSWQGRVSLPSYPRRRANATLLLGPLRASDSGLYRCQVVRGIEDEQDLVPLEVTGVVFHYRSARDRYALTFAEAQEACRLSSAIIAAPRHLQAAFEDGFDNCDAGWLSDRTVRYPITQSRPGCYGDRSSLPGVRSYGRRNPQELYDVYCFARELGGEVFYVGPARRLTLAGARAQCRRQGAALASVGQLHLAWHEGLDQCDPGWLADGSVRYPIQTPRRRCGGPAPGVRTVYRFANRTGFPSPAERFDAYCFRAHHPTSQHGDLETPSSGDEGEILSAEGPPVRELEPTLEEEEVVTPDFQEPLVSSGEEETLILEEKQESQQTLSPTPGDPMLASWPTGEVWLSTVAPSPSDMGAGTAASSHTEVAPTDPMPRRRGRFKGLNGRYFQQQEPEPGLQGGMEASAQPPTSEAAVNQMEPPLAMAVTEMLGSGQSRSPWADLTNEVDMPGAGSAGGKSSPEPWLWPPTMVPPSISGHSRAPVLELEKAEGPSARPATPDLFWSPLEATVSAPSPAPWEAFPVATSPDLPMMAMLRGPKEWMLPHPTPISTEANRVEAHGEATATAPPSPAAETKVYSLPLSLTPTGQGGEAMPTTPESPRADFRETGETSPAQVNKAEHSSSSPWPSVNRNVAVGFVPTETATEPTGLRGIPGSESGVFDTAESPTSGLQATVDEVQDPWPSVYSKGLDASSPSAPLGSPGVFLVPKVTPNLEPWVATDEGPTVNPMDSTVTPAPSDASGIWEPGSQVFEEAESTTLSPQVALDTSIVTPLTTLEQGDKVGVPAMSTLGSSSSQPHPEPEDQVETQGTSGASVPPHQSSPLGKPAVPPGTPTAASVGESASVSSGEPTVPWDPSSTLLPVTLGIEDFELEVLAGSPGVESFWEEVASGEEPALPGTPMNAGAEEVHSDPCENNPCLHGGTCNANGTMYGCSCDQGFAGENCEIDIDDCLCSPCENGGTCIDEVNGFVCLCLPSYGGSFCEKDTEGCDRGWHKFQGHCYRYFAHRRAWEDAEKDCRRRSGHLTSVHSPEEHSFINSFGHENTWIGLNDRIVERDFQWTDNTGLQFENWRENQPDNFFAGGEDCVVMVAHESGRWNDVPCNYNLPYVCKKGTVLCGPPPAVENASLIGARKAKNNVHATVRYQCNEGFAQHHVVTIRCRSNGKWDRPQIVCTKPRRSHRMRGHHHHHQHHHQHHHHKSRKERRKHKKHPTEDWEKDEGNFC
# C3b (Homo sapiens), P01024, sequence (P01024 23-667): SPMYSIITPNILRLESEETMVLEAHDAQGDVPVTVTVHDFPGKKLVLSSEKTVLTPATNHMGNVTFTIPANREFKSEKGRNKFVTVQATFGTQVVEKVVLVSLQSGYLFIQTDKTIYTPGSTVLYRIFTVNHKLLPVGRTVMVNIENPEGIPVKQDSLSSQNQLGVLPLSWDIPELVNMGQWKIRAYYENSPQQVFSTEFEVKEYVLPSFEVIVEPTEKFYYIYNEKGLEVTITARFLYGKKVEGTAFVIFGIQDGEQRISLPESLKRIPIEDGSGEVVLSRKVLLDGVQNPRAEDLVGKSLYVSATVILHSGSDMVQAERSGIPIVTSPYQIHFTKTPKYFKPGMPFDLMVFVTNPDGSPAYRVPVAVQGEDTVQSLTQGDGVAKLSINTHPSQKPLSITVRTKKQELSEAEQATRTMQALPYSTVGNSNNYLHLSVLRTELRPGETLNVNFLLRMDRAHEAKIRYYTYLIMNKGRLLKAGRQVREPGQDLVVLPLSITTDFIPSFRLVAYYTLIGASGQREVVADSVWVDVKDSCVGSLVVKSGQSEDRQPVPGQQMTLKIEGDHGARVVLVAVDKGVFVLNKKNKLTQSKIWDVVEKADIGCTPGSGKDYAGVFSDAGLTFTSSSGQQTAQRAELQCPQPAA
# Aggrecan (Rattus norvegicus), NP_071526, sequence (chain, as listed by the source): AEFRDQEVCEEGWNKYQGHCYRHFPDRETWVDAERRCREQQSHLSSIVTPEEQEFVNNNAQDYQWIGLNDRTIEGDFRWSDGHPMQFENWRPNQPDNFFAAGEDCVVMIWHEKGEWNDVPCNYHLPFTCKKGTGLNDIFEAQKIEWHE
# wLAT-1A (Homo sapiens), Q01650, sequence (Q01650 whole entry): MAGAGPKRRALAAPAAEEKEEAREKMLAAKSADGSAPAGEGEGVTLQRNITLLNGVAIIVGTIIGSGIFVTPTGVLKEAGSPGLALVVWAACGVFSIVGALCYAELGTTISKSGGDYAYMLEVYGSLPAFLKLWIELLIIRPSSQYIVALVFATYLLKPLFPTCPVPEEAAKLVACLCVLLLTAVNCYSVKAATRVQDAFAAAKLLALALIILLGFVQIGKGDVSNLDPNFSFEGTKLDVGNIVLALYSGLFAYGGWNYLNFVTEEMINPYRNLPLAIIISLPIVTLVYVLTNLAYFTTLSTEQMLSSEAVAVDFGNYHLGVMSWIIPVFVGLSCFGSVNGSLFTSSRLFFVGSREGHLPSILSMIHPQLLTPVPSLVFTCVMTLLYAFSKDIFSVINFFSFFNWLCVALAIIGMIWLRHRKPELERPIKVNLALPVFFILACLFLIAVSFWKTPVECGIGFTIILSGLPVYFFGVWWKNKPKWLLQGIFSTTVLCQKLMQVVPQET
# 6RG (Lolium perenne), sequence (chain, as listed by the source): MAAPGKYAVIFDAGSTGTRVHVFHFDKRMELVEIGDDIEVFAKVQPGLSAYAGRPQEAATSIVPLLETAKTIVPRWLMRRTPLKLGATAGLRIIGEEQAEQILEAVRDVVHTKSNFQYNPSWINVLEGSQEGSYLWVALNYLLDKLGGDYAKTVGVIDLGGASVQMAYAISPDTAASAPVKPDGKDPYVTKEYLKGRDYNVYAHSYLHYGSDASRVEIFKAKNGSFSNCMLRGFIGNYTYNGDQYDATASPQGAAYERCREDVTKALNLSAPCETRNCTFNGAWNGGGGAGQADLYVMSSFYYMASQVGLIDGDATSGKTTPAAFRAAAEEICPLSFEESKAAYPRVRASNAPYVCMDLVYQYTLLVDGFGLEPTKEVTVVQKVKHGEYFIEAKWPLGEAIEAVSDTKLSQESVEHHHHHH
substance,measurement,setting,value
"Siglec-8 (Homo sapiens), Q9NYZ4",glycan array binding signal (z-score),[1],1.28
same,glycan array binding signal (z-score),[2],0.063
same,glycan array binding signal (z-score),[3]; mutation: R125K,-0.024
same,glycan array binding signal (z-score),[4],-0.157
same,glycan array binding signal (z-score),[5],-0.203
same,glycan array binding signal (z-score),[6],0.029
same,glycan array binding signal (z-score),[7],0.406
same,glycan array binding signal (z-score),[8],0.635
same,glycan array binding signal (z-score),[9],-0.161
Avaren (Actinomycete K97),glycan array binding signal (z-score),[10],-0.128
same,glycan array binding signal (z-score),[11],-0.137
same,glycan array binding signal (z-score),[12],0.039
"PILRb (Mus musculus), Q2YSF2",glycan array binding signal (z-score),[13],-0.463
same,glycan array binding signal (z-score),[14],-0.119
"PILRa (Mus musculus), Q2YSF3",glycan array binding signal (z-score),[15],-0.412
same,glycan array binding signal (z-score),[14],-0.185
"Neurocan (Homo sapiens), O14594",glycan array binding signal (z-score),[3],2.76
same,glycan array binding signal (z-score),[16],0.948
"wLAT-1A (Homo sapiens), Q01650",glycan array binding signal (z-score),[3],-0.345
"Aggrecan (Rattus norvegicus), NP_071526",glycan array binding signal (z-score),[17],-0.038
"C3b (Homo sapiens), P01024",glycan array binding signal (z-score),[18],-0.041
6RG (Lolium perenne),glycan array binding signal (z-score),[11],-0.191
MpAFP RI GFP (Marinomonas primoryensis),glycan array binding signal (z-score),[19],-0.808
